From PubChem BioAssay (NCI) come the findings set out here.

Test systems include T-47D breast; BT-549 breast; MDA-MB-435 melanoma; SW-620 colon; MCF7 breast; HCT-116 colon; HCC-2998 colon; KM12 colon.
Assay in all cases: NCI-60 one-dose screen, 48 h (100 = growth as untreated, 0 = no growth, -100 = all killed)
What all share (details): 10 µM unless noted

About 83,000 compounds went through this panel and 20% of them were active in at least one assay; those are over-represented in the sample as a whole.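 Compound tested at a single concentration for 48 hours in 96-well plates; a percent growth value below 10 was scored as active.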 A number with no mark means an inactive call. Active and inactive are the calls of the source.

For the compound `CSc1nc(Nc2cccc(NC(=O)/C(C#N)=C/c3c(Cl)cccc3Cl)c2)c(C#N)c(-c2cccc([N+](=O)[O-])c2)n1`, the growth with T-47D breast was 37.6%; in the assay on BT-549 breast it was 71.6%; in the assay on MDA-MB-435 melanoma, 43.2%; with SW-620 colon, 38.1%; with MCF7 breast it was 11.3%; in the assay on HCT-116 colon, 35.6%. Also, the growth in the assay with HCC-2998 colon was 60.8%; in the assay with KM12 colon, 78.3%.

With `COc1cc2c(cc1-c1c(C)noc1C)ncc1nc(C3CCCCC3)n([C@H](C)COC(F)F)c12`, the growth in the assay with T-47D breast is 32.8%; in the assay with BT-549 breast, 58.7%; in the assay with MDA-MB-435 melanoma, 34.1%; in the assay with SW-620 colon, 58.7%; in the assay with MCF7 breast, 18.3%; in the assay on HCT-116 colon, 28.4%. Further, the growth is 43.7% in the assay on HCC-2998 colon and 46.3% with KM12 colon.

Consider `Nc1n[nH]c2ccc([C@@H]3Nc4ccc5cn[nH]c5c4[C@H]4C5CCC(C5)[C@@H]34)cc12` (some centres not stated), for which the growth in the assay with T-47D breast was 57.5%; in the assay on BT-549 breast it was 20.9%; in the assay on MDA-MB-435 melanoma, -47.7% (active); in the assay on SW-620 colon, 19%; in the assay on MCF7 breast it was 15.2%; with HCT-116 colon, 12.9%. Besides, the growth was 24.3% with HCC-2998 colon and 17.6% with KM12 colon.

For `O=C1c2cc3c(cc2-c2c1c1cc(F)c(F)cc1c(=O)n2CCCn1ccnc1)OCO3`, the growth in the assay on T-47D breast was 4.88% (active); in the assay on BT-549 breast, 12.5%; with MDA-MB-435 melanoma it was 8.57% (active); in the assay on SW-620 colon, 8.92% (active); in the assay on MCF7 breast, -1.22% (active); in the assay with HCT-116 colon, -12.8% (active). Also, the growth in the assay with HCC-2998 colon was 13.5%; in the assay with KM12 colon it was 3.55% (active).

On to `CC(=O)c1cc2c(N)c(C(=O)Nc3cccc(F)c3C)sc2nc1C`, for which the growth was 80.6% with T-47D breast; 80.9% with BT-549 breast; 4.9% (active) in the assay with MDA-MB-435 melanoma; 85.9% in the assay with SW-620 colon; 78.9% with MCF7 breast; 92.3% with HCT-116 colon. Also, the growth was 85% in the assay on HCC-2998 colon and 87.1% in the assay with KM12 colon.

`COc1ccc(-c2nn(-c3ccc(Cl)cc3)cc2-c2nc3ccccc3[nH]2)cc1`: the growth is 87.9% in the assay on T-47D breast; 113% in the assay on BT-549 breast; 97.7% in the assay on MDA-MB-435 melanoma; 84.6% in the assay on SW-620 colon; 74.3% in the assay on MCF7 breast; 87% in the assay with HCT-116 colon. Further, the growth with HCC-2998 colon was 109%; in the assay with KM12 colon, 102%.

Turning to `O=C(CCl)Oc1ccc(-c2ccccc2)c(Br)c1`, the growth in the assay on T-47D breast is 103%; with BT-549 breast, 104%; in the assay on MDA-MB-435 melanoma, 104%; in the assay on SW-620 colon, 104%; in the assay with MCF7 breast, 103%; in the assay with HCT-116 colon it was 108%. In addition, the figures for the growth with HCC-2998 colon and with KM12 colon were 109% and 104%, respectively.

Regarding `CN(C)c1ccc(N=Nc2ccc(Br)cn2)c(O)c1`, the growth in the assay on T-47D breast is 30.2%; in the assay with BT-549 breast it was 38.2%; in the assay on MDA-MB-435 melanoma, 33%; with SW-620 colon, 26.1%; with MCF7 breast, 10.4%; in the assay with HCT-116 colon, 25.5%. Also, the growth in the assay with HCC-2998 colon is 34.3%; with KM12 colon, 26.7%.

With `Cc1ccccc1COc1ccc(-c2ccnn2-c2ccc(Cl)cc2)cc1`, the growth in the assay with T-47D breast was 65.4%; in the assay on BT-549 breast it was 75%; in the assay on MDA-MB-435 melanoma, 0.81% (active); in the assay on SW-620 colon it was 29.7%; in the assay with MCF7 breast, 31.9%; in the assay on HCT-116 colon it was 38.1%. In addition, the growth in the assay with HCC-2998 colon is 89.1%; in the assay with KM12 colon it was 50.7%.

On to `NS(=O)(=O)c1ccc(CN=C2NC(=O)S/C2=C\c2ccc(Br)cc2)cc1`, for which the growth with T-47D breast is 99.2%; with BT-549 breast it was 103%; with MDA-MB-435 melanoma it was 101%; in the assay with SW-620 colon it was 97.9%; in the assay with MCF7 breast it was 93.5%; in the assay with HCT-116 colon it was 94.7%. The growth in the assay with HCC-2998 colon is 107%; in the assay on KM12 colon, 109%.

As for `Cc1cc2c3ccccc3ccc2[n+]2ccccc12`, the growth was 4.64% (active) in the assay with T-47D breast; -2.46% (active) in the assay with BT-549 breast; 76.5% in the assay on MDA-MB-435 melanoma; 33% with SW-620 colon; 27.2% in the assay on MCF7 breast; 43.5% in the assay with HCT-116 colon. The growth with HCC-2998 colon was 47%; in the assay on KM12 colon, 25.9%.

In the case of `Nc1ccc(S(=O)(=O)O)c2ccc(N=Nc3ccc(N=Nc4ccc(S(=O)(=O)O)cc4)c4ccccc34)c(O)c12`, the growth is 124% in the assay with T-47D breast; 107% in the assay with BT-549 breast; 122% in the assay with MDA-MB-435 melanoma; 93.5% in the assay on SW-620 colon; 101% in the assay with MCF7 breast; 99.4% with HCT-116 colon. Further, the results for the growth in the assay with HCC-2998 colon and in the assay on KM12 colon were 105% and 99%, respectively.

Turning to `O=C1CSC(=S)N1CCc1ccc(O)cc1`, the growth is 38.1% with T-47D breast; 105% in the assay with BT-549 breast; 65.8% in the assay with MDA-MB-435 melanoma; 53.8% with SW-620 colon; 37.6% with MCF7 breast; 71.5% in the assay on HCT-116 colon. The growth with HCC-2998 colon is 102%; in the assay on KM12 colon, 8.84% (active).

Turning to `CC(O)CN(CC(C)O)c1ccc2c(c1)Cc1cc([N+](=O)[O-])ccc1-2` (configuration not stated), the growth with T-47D breast is 109%; in the assay with BT-549 breast, 101%; in the assay on MDA-MB-435 melanoma, 98.7%; in the assay with SW-620 colon, 99%; in the assay with MCF7 breast, 99.2%; in the assay on HCT-116 colon, 89.6%. Besides, the growth was 95.1% in the assay on HCC-2998 colon and 85.3% in the assay on KM12 colon.
